The values below come from PubChem BioAssay.

Unmarked numbers belong to inactive results. For part of these data: Entries with a potency or affinity are not part of this list. Calls of active or inactive are those of the source. Unless noted, no rule for the calls is given here.

Assay [1] in a line: antimalarial activity against Dd2 strain (AID 2302;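 active = growth inhibition above 50% at the single 2 µM test dose, taken to imply half-maximal potency below 2 µM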;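 also: 0% = DMSO untreated growth and 100% = chloroquine plus artemisinin killed control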). The settings on record: P. falciparum Dd2 in RBCs, LDH growth readout, 72 h; at 2 µM; stronger effect = higher value.
A short description of assay [2]: HepG2 cytotoxicity, primary screen, cytotoxicity control for P. falciparum antimalarial project, cell-based, ATP luminescence (AID 2303;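 active = inhibition above 50%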;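 also: 0% = DMSO wells and 100% = digitonin-killed cells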). The note with it: HepG2 viability, 24-48 h, at 10 µM, stronger effect = higher value.
For assay [3], the target named is L-lactate dehydrogenase (Plasmodium falciparum (isolate CDC / Honduras)) (UniProt Q27743). The experiment in a line: PfLDH activity inhibition – cell lysate, 3D7 strain, counter-screen for P. falciparum growth inhibition project (AID 2304).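 Also: 0% = vehicle and 100% = reference inhibitor.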 The note with it: P. falciparum 3D7 crude extract, LDH APAD/NBT absorbance; at 2 µM; stronger effect = higher value. In general terms: The purpose of a counterscreen is to sort out artefacts and off-target activity.

Assay [4] can be described thus: inhibition of 3D7 malaria parasite growth – strain 3D7 (AID 2306).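 Also: 0% = DMSO wells and 100% = chloroquine plus artemisinin control wells.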 The note with it: P. falciparum 3D7 erythrocytic growth, LDH absorbance, 72 h; at 2 µM; stronger effect = higher value.
Assay [5] deals with Calcium-dependent protein kinase 1 (Plasmodium falciparum (isolate 3D7)) (UniProt P62344). The experiment in a line: PfCDPK1 kinase inhibitors, biochemical, TCAMS library (AID 1159585; cut-off not given, nearly all actives have IC50 up to about 0.98 µM;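 also: inhibitors leave more ATP so luminescence rises with inhibition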). The settings on record: recombinant PfCDPK1, Kinase-Glo ATP depletion luminescence.
Assay [6] has as its target Plasmodium falciparum protein kinase 6 (PK6, PF3D7_1337100) (UniProt Q8IDW1). The experiment in a line: PfPK6 kinase inhibitors, biochemical, TCAMS library (AID 1159586). The settings on record: recombinant PfPK6, Kinase-Glo ATP depletion luminescence.
Assay [7] deals with Protein kinase 7 (PK7), Plasmodium falciparum 3D7 (PF3D7_0213400) (UniProt Q7YTF7). The experiment in a line: inhibition of Plasmodium PK7 catalytic activity – biochemical, TCAMS antimalarial set, Kinase-Glo luminescence (AID 1159587). The note with it: recombinant PfPK7, Kinase-Glo ATP depletion luminescence. In general terms: Kinase-Glo measures the ATP left after a reaction by luminescence.

For assay [8], the target named is Calcium-dependent protein kinase 4 (Plasmodium falciparum (isolate 3D7)) (UniProt Q8IBS5). The experiment in a line: PfCDPK4 kinase inhibitors, biochemical, TCAMS library (AID 1159588; cut-off not given, nearly all actives have IC50 up to about 0.91 µM). The settings on record: recombinant PfCDPK4, Kinase-Glo ATP depletion luminescence.
Calcium-dependent protein kinase 4 (Plasmodium falciparum (isolate 3D7)), sequence (Q8IBS5 whole entry, looked up): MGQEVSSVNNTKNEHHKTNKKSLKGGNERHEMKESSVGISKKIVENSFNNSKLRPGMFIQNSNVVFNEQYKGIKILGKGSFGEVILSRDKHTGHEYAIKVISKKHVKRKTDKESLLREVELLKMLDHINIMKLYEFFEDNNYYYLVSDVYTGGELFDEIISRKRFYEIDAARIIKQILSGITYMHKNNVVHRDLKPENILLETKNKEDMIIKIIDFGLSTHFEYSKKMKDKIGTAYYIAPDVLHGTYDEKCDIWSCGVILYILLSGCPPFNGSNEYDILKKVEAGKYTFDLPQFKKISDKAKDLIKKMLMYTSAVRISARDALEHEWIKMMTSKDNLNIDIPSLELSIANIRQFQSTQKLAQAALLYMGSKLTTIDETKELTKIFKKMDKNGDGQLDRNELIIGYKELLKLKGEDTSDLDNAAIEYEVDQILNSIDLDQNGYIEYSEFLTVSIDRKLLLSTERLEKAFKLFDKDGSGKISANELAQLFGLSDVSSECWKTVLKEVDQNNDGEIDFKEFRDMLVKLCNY

Plasmodium falciparum protein kinase 6 (PK6, PF3D7_1337100), sequence (Q8IDW1 1-305): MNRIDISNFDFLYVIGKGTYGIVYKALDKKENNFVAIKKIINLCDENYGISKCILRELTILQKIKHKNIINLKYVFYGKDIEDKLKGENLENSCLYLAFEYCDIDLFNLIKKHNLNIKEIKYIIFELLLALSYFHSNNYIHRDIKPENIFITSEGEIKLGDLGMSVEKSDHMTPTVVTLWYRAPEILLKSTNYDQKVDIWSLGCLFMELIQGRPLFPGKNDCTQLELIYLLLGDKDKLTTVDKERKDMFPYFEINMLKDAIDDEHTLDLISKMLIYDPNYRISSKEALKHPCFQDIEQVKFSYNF
Calcium-dependent protein kinase 1 (Plasmodium falciparum (isolate 3D7)), sequence (P62344 whole entry, looked up): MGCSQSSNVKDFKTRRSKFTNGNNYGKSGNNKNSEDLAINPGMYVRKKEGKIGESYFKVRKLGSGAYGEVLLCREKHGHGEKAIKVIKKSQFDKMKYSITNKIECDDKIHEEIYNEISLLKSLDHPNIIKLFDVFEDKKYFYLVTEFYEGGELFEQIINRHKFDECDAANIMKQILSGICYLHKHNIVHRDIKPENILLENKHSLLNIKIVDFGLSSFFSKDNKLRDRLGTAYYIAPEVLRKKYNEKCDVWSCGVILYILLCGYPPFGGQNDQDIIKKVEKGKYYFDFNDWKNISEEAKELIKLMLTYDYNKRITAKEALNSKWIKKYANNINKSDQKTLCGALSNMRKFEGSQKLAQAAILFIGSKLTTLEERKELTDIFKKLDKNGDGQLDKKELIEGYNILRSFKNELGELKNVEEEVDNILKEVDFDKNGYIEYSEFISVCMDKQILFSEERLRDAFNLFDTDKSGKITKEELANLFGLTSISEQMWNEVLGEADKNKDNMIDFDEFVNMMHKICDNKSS
L-lactate dehydrogenase (Plasmodium falciparum (isolate CDC / Honduras)), sequence (Q27743 whole entry, looked up): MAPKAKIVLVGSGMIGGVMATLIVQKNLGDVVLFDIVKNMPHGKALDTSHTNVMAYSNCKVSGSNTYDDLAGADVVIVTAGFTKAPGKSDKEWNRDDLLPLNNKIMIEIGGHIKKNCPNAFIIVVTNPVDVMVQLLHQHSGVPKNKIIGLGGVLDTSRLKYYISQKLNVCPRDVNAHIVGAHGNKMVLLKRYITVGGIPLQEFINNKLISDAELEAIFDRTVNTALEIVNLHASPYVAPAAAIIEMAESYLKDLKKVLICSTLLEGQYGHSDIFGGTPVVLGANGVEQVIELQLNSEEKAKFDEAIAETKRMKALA
Protein kinase 7 (PK7), Plasmodium falciparum 3D7 (PF3D7_0213400), sequence (Q7YTF7 1-343): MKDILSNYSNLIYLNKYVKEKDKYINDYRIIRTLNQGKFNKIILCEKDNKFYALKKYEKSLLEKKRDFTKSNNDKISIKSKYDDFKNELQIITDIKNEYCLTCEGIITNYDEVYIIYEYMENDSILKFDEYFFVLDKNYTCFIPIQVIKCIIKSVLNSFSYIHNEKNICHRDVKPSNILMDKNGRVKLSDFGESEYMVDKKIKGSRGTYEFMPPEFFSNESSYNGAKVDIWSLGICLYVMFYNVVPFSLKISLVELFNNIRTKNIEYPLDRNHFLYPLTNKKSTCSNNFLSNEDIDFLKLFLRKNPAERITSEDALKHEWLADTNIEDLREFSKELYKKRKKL

On to `CC(C)(CNC(=O)[C@@H]1CCCN(Cc2ccc(Cl)cc2)C1)c1nc(-c2ccc(Cl)c(O)c2)c(-c2ccncc2)[nH]1`, for which the growth inhibition in assay [1] is 37%; in assay [4], 97% (active). Moreover, the inhibition in assay [2] is 66% (active); in assay [3], -2%. Moreover, the result in assay [5], in assay [6], in assay [7] and in assay [8] was inactive.
Consider `COc1ccccc1NC(=O)c1cc(C(=O)c2cc(Cl)ccc2O)cn(-c2ccccc2OC)c1=O`, for which the values for the growth inhibition in assay [1] and in assay [4] were 31% and 92% (active), respectively. The inhibition in assay [2] was 9%; in assay [3] it was 7%. Also, the outcome in assay [5], in assay [6], in assay [7] and in assay [8] was inactive.
`O=C(NCC1CCN(Cc2ccc(F)cc2)C1)c1cc(-c2cccc(C(F)(F)F)c2)cs1` (stereo not drawn): the values for the growth inhibition in assay [1] and in assay [4] were 18% and 93% (active), respectively. In addition, the values for the inhibition in assay [2] and in assay [3] were 38% and -2%, respectively. Besides, the outcome in assay [5], in assay [6], in assay [7] and in assay [8] was inactive.
Take `CN(C)CCCN(C)C(=O)c1cc2cc(-c3ccccc3)ccc2n1S(=O)(=O)c1ccccc1`: the growth inhibition in assay [1] was 66% (active); in assay [4], 98% (active). For the same compound, the figures for the inhibition in assay [2] and in assay [3] were 29% and -1%, respectively. In addition, the result in assay [5], in assay [6], in assay [7] and in assay [8] was inactive.
As for `COc1ccc(Cl)cc1S(=O)(=O)Nc1cccc(CCN2CCC(N3CCCCC3)CC2)c1`, the growth inhibition was 9% in assay [1] and 101% (active) in assay [4]. Besides, the inhibition is 33% in assay [2] and 4% in assay [3]. The result in assay [5], in assay [6], in assay [7] and in assay [8] was inactive.
Take `CCCCCCCCNc1c2ccc(Cl)cc2nc2ccc(OC)cc12`: the growth inhibition in assay [1] was 96% (active); in assay [4], 89% (active). The inhibition in assay [2] was 11%; in assay [3] it was -3%. The result in assay [5], in assay [6], in assay [7] and in assay [8] was inactive.

For orientation: inhibition means the change of the read-out against control, counted positive when it falls.
